Shown are actives, neighbours in structure and some others; about 3.2% of the full set was active somewhere.
VDR inh: vitamin D3 receptor (human) inhibition. VDR-SRC2-3 peptide fluorescence polarization, 2 h. 400,000 tested, 0.93% active. P11473. AID 504847. Potency, µM, inactives show max response, negative = inhibition, hits mostly inhibitors; further: potency means the concentration at half of the fitted maximal effect
Target sequence (P11473 whole entry, looked up): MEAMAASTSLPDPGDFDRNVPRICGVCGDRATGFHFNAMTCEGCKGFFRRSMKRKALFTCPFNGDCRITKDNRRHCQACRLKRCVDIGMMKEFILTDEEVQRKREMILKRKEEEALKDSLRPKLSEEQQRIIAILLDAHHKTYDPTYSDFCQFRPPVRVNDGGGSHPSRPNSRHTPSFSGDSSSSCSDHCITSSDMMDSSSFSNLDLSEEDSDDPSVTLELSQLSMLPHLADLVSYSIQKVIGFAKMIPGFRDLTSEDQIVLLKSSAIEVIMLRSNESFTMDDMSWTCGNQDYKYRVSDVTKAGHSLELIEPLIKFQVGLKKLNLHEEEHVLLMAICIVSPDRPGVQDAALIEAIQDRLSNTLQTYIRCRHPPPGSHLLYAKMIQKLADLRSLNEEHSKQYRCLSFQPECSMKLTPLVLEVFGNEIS
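Fluorescence polarization assay measuring small-molecule disruption of VDR binding to the coregulator peptide SRC2-3. Compounds were pin-transferred (23 nl) into the reagent mix and incubated 2 h at room temperature before reading.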
USP2a block: blocks human ubiquitin-specific protease USP2a | USP2 core, Ub-CHOP2 coupled fluorogenic reporter, 485/531 | Potency, µM (titrated, usually from 38.3 µM), without a hit: at the highest dose activity change, negative = inhibition, usual class: inhibitors | 330,000 tested, 0.01% active | AID 463254;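 further: potency means the concentration at half of the fitted maximal effect; plate controls were DMSO wells for no effect and full inhibition by NEM control for full effect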
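USP2 core (10nM final) preincubated 30min RT with compound in 20mM Tris-HCl pH 8.0, 2mM CaCl2, 2mM beta-mercaptoethanol, 0.05% CHAPS; 25nM Ub-CHOP2 plus 25nM reporter substrate added, fluorescence (Ex485/Em531) read after 60min.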
GALK inhibitor: galactokinase (human) inhibition; 270,000 tested, 0.007% active; Potency, µM (titrated, usually from 57.5 µM), for inactives: at the top dose activity change, negative = inhibition, most hits filed as inhibitors; AID 1868; Purified GALK, Kinase-Glo residual ATP luminescence; further: potency means the concentration at half of the fitted maximal effect
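Compounds were pin-transferred into ATP buffer (35 uM final), then GALK plus galactose (5 nM, 100 uM final) was added. After 1 h at room temperature, Kinase-Glo Plus was added and luminescence read after 10 min.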
FBPA coupling cs: counter-screen for Giardia aldolase inhibitors: coupling enzyme system | coupling enzyme system counterscreen, AmpLite Red fluorescence | AID 2472 | activity change, negative = inhibition, % at 58.2 µM, hits read low | 290,000 tested, 0.67% active; in the data active means activity change below about -30%
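Compounds tested against the coupling enzymes alone at 57.5 uM final; readout was AmpLite Red fluorescence (525/598 nm) after 20 min at RT.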
PLK1 PBD block: inhibitors of human PLK1 polo-box domain binding. Plk1 PBD binding of FITC phosphopeptide, fluorescence polarization. P53350. 360,000 tested, 2.8% active. AID 720504. Potency, µM, without a hit: max response, negative = inhibition, most hits filed as inhibitors; further: potency means the concentration at half of the fitted maximal effect; series mostly up to about 57 µM; nearly all actives have a fitted effect of over 65% in size
USP1-UAF1 inh: inhibitors of human USP1/UAF1 deubiquitinase; Potency, µM (doses to about 57.1 µM), for the others: top-dose activity change, negative = inhibition, actives largely listed as inhibitors; 390,000 tested, 0.23% active; AID 743255; O94782; recombinant USP1/UAF1, Ub-Rhodamine cleavage fluorescence; further: potency means the concentration at half of the fitted maximal effect; nearly all actives have a fitted effect of over 60% in size
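High-throughput fluorogenic screen: 1nM USP1/UAF1 complex, Ub-Rho substrate 150nM final, 50mM HEPES pH 7.8 with 0.5mM EDTA, 0.1 mg/ml BSA, 1mM TCEP and 0.01% Tween-20.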
* marks the source's active call; other numbers are inactive results; ? = inconclusive; . = no result shown. Unless noted, the call rests on the fitted dose curve; in most records, active means well fitted curve in the direction sought with a large enough effect; inconclusive means small, poorly fitted or top-dose-only effect, or another doubt; inactive means no such curve, though single readings can be large; an effect the other way counts as inactive or inconclusive. Unless noted, on the % scale 0 is the no-effect control and ±100 the full control effect.

SMILES | VDR inh | USP2a block | GALK inhibitor | FBPA coupling cs | PLK1 PBD block | USP1-UAF1 inh
N#Cc1c(C(F)(F)F)cc(=O)n2c1[nH]c1ccccc12 | -25% | -1% | 2% | 21 | 21µM* | -6%
O=C(Cn1nc(C(=O)O)c2ccccc2c1=O)c1cc(F)ccc1F | ? | -2% | -2% | 4 | 17µM* | -21%
Cc1ccc(N2C(=O)CS(=O)(=O)C23C(=O)Nc2ccccc23)cc1C (stereo unspecified) | 4% | . | . | . | . | -31%
COc1ccc(-c2cc(C(F)(F)F)nc(SCCC(=O)Nc3cc(C)ccc3O)n2)cc1 | -19% | . | . | . | . | -20%
N#C/C(=C/c1ccc(N2CCOCC2)o1)C(=O)Nc1ccccc1 | 17% | ? | -1% | -3 | 79% | 25µM*
COc1ccc(S(=O)(=O)N2CCCCC2)cc1NC(=O)C1CC1(Cl)Cl (stereo unspecified) | . | . | . | . | 2% | -19%
CCc1cccc2c(C(=O)CCl)c[nH]c12 | 9% | 0% | 0% | 2 | 24µM* | -29%
O=c1oc2ccccc2c(Cl)c1CN1CCCCC1 | 4% | -2% | -3% | 1 | 12µM* | -17%
COc1cc(C2Nc3cccc4cccc(c34)N2)ccc1OC(C)=O | -22% | 5% | 1% | -18 | 27µM* | -25%
O=C(OCc1cnc(Cl)s1)c1c(F)cccc1F | -28% | 1% | 8% | 1 | 24µM* | -22%
CO[C@H]1C=CO[C@]2(C)Oc3c(C)c(O)c4c(O)c(c5c(c4c3C2=O)NC2(CCN(CC(C)C)CC2)N=5)=NC(=O)C(C)=CC=C[C@@H](C)[C@@H](O)[C@@H](C)[C@@H](O)[C@@H](C)[C@@H](OC(C)=O)[C@@H]1C | -3% | . | . | 0 | . | .
O=C(c1ccc2c(c1)OCO2)N1CCN(c2cccc(C(F)(F)F)c2)CC1 | -7% | 1% | 6% | 3 | -12% | 1%
O=C(NCCc1ccccc1)C(=O)NC1CCCCC1 | -9% | 3% | 1% | 0 | -12% | -5%
CC(=O)c1cc2ccc(O)cc2oc1=O | -13% | 4% | -3% | 5 | -12% | -9%
CCOc1cc(/C=C(\C#N)C(=O)Nc2ccccc2C(=O)O)ccc1OC(=O)c1ccc(C)cc1 | ? | 0% | -17% | 4 | 19µM* | -23%
CN(Cc1ccco1)c1cc(-c2ccc3c(c2)OCO3)ncn1 | 22µM* | . | . | -2 | . | .
COc1cc(/C=C(/C#N)C(=O)NCc2ccccc2)cc(OC)c1OC | -22% | -3% | 0% | 3 | -4% | -4%
CCOC(=O)c1c(C)nc2cc(C)ccn12 | -13% | 4% | -4% | -2 | 1% | -1%
CCc1c(O)c(/C(C)=N\O)c(=O)n(-c2ccccc2)c1-c1ccccc1 | -7% | -1% | 0% | -10 | -14% | 0%
Cc1cnc(=O)[nH]c1SCC(=O)c1ccc(F)cc1 | ? | 2% | 6% | 0 | 12µM* | -10%
COc1ccccc1[C@@H]1C(c2ccccc2)=NN(c2ccc(Br)cc2)[C@H]1C(=O)N1CCOC1=O | -17% | 1% | . | 0 | -7% | -21%
CN1CCN(C(c2ccc(C(F)(F)F)cc2)c2ccc3cccnc3c2O)CC1 (stereo unspecified) | 32µM* | -2% | 0% | -1 | 3.8µM* | -15%
COC(=O)c1ccc2nc(-c3cccc(Cl)c3)c(Cc3ccccc3)n2c1 | . | . | . | . | -2% | .
CC(C)n1c(N)c(C#N)c2ccc([N+](=O)[O-])cc2c1=O | -5% | 1% | 9% | -3 | -14% | -16%

Screens as filed in PubChem.
